An excerpt weighted towards active compounds, which were near 19% of everything screened.
HT1080 IDH1KD tx: HT-1080 IDH1 knockdown cell toxicity (counter line). HT-1080 IDH1 knockdown viability, ATP luminescence, 48 h. Potency, µM (titrated, usually from 46.1 µM), without a hit: at the top dose activity, negative = toxicity, hits mostly cytotoxic. 360,000 compounds, 2% hits. AID 686971;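 note: potency is the fitted concentration of half-maximal effect; 0% = DMSO wells and -100% = cell-free medium wells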
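Cytotoxicity counter-line: IDH1KD HT-1080, 48 h, CellTiter-Glo. Curves classed by r2, magnitude and activity.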
HT1080-NT tox: kills 2HG-producing HT-1080-NT fibrosarcoma cells | HT-1080-NT fibrosarcoma viability, CellTiter-Glo ATP luminescence, 48 h | Potency, µM (series often up to 46.1 µM), for inactives: at the top dose activity, negative = less viability, most hits filed as cytotoxic | 360,000 compounds, 1.6% hits;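 note: NT is the 2HG producing partner of a matched IDH1 knockdown line; potency is the fitted concentration of half-maximal effect; 0% = DMSO-treated cells and -100% = media-only wells without cells; nearly all actives have a fitted effect of over 55% in size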
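750 cells/well, RPMI + 5% FBS; 2 h settle, compound pin-transfer, 48 h at 37 degrees C. CellTiter-Glo 10 min RT, luminescence. Normalized to DMSO and media-only wells.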
DT40 TDP1 CPT: DT40-hTDP1 cell growth loss with CPT. chicken DT40 Tdp1-/-;hTDP1 cells + 20 nM CPT, ATP luminescence, 48 h. Potency, µM (top dose mostly 46.2 µM), for the others: top-dose activity change, negative = growth inhibition, actives largely listed as inhibitors. 420,000 compounds, 12% hits. AID 686979; note: potency is the fitted concentration of half-maximal effect; nearly all actives have a fitted effect of over 55% in size
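Chicken DT40 Tdp1-/- cells complemented with human TDP1, 400 cells/well, exposed to compounds plus 20 nM camptothecin for at least 48 h at 37 C; viability read as ATP content by CellTiter-Glo luminescence.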
TDP1 cell noCPT: qHTS for Inhibitors of human tyrosyl-DNA phosphodiesterase 1 (TDP1): qHTS in cells in absence of CPT; DT40 Tdp1-/- hTDP1 cells, no CPT, ATP luminescence, 48 h; Potency, µM (titrated, usually from 46.2 µM), for the others: at the top dose activity change, negative = growth inhibition, actives largely listed as inhibitors; AID 686978, 2013; 420,000 compounds, 15% hits; note: potency is the fitted concentration of half-maximal effect; nearly all actives have a fitted effect of over 55% in size
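No-CPT arm: Tdp1-/-;hTDP1 DT40 cells (400/well) plus compounds, incubated ≥48 hr at 37 °C. Readout CellTiter-Glo luminescence.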
IL-1B inflam inh: inflammasome signaling inhibition, IL-1 beta readout; THP-1 LPS/ATP IL-1B secretion, AlphaLISA, 16 h; hits give low values; 360,000 compounds, 4.7% hits; activity change, % at 57.5 µM; AID 743279; in the data active = activity change below about -50%; inconclusive = mostly about -30% to -49%
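THP-1 cells pretreated 1 hr with compounds (up to 57.5 uM final), then stimulated with LPS (250 ng/mL final) plus ATP (1.25 mM final); secreted IL-1B measured by AlphaLISA after 16 hr, decreased signal indicating inhibition.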
Active calls of the source: *; u = inconclusive; x = no result shown. Unless noted, calls come from the whole dose curve; as a rule, active = well fitted curve in the direction sought with a large enough effect; inconclusive = small, poorly fitted or top-dose-only effect, or another doubt; inactive = no such curve, though single readings can be large; an effect the other way counts as inactive or inconclusive. Unless noted, % is set by controls: 0 for no effect and ±100 for the full control effect.

SMILES	HT1080 IDH1KD tx	HT1080-NT tox	DT40 TDP1 CPT	TDP1 cell noCPT	IL-1B inflam inh
COc1ccccc1/C=C/C=N/NC(=O)c1cc(-c2ccco2)[nH]n1	u	-29.4%	u	18.4µM*	-28.2
Cc1cc(C)cc(-n2c(C)cc(C(=O)C(=O)Nc3ccccc3F)c2C)c1	x	x	2.9%	1.0%	x
COc1cccc(-c2sc3ccc(OC)cc3c2-c2ccc(OCCN3CCOCC3)cc2)c1	u	-27.4%	16.4µM*	u	-11.4
c1ccc(C[n+]2cccc(-c3ccccc3)c2)cc1	-6.5%	1.0%	8.2µM*	8.2µM*	38.9
CCOC(=O)C1(Cc2ccccc2)CCCN(C(=O)C=C(C)C)C1 (stereo unspecified)	9.5%	4.5%	u	-51.2%	11.2
O=C(NCC1OCCCN1S(=O)(=O)c1cc(F)ccc1F)C(=O)NC1CCCCC1 (stereo unspecified)	-2.8%	-2.6%	-8.1%	12.1%	9.9
Cc1ccc(CNC(=O)C2CC3Cn4c(nc5ccccc54)C3N2C)o1 (stereo unspecified)	12.1%	14.1%	-5.1%	-8.4%	27.5
Clc1cccc(Cl)c1C[n+]1ccc2ccccc2c1	u	-26.5%	1.64µM*	1.46µM*	13.4
CCCCCCN1C=CC=C/C1=C\C=C(C#N)C#N	-9.8%	-12.1%	3.4%	-28.3%	x
Cc1ccc(C(c2nnnn2C(C)(C)C)N2CCC(C)CC2)cc1 (stereo unspecified)	-0.6%	6.2%	u	u	-16.1
Cc1ccc(C(=O)N(c2ccccc2)C2CC(C)N(C(=O)c3ccco3)c3ccccc32)cc1 (stereo unspecified)	u	u	7.31µM*	4.61µM*	-22.6
CCn1nc(NC(=O)c2ccco2)c2cc3ccccc3nc21	-1.2%	-4.0%	u	u	-10.3
COc1cc(Br)c(CNc2cc(C)ccc2C)cc1OC	-21.6%	-13.8%	u	16.4µM*	23.2
C=CCOc1ccc(Br)cc1CNC(C)(C)CO	10.7%	-7.2%	-1.7%	-12.6%	-6.8
Cc1cc(C(=O)N2CCN(S(=O)(=O)c3ccccc3)CC2)c(C)o1	-7.0%	-2.5%	23.1µM*	u	-2.1
O=C(NC1=NCCS1)c1cc(-c2cccs2)nc2ccccc12	0.6%	-0.5%	-5.1%	-29.1%	-64.4*
CCn1c(=O)c2c(n3c(=S)[nH]nc13)-c1ccccc1CC21CCCCC1	13.8%	4.2%	-6.9%	-24.6%	23.7
Cc1cc([N+](=O)[O-])nn1CC(=O)N/N=C/c1ccccc1F	-0.1%	3.4%	6.9%	2.8%	-1.9
Cc1ccc(NC(=O)CN2c3cccc4cccc(c34)S2(=O)=O)cc1S(=O)(=O)N1CCOCC1	-9.6%	-4.0%	u	18.4µM*	13.7
O=C(Nc1ccc(Cl)cc1)C1Cc2c(-c3ccccc3)ccnc2O1 (stereo unspecified)	-25.3%	-16.4%	u	u	-78.6*
CC1(C(=O)NS(=O)(=O)C2CC2)CCCN(C(=O)c2c(F)cccc2F)C1 (stereo unspecified)	7.0%	12.1%	5.17µM*	4.61µM*	-11.8
COCCNc1nc(Nc2ccc(Cl)cc2F)c2sccc2n1	-22.8%	-20.3%	13µM*	16.4µM*	-11.5
COc1ccc(CCNC(=O)/C=C/c2ccco2)cc1	0.6%	-2.5%	16.4µM*	u	-26.4
CC(=O)c1ccc(OCc2cc(C(=O)N(C)C(C)c3nccs3)no2)cc1 (stereo unspecified)	-8.0%	-2.9%	16.4µM*	u	21.5
CCOC(=O)C(CC)c1cc2n(c(=O)c1C#N)CCC21OCCO1 (stereo unspecified)	10.0%	20.4%	-14.7%	-12.6%	22.6
SMILES	HT1080 IDH1KD tx	HT1080-NT tox	DT40 TDP1 CPT	TDP1 cell noCPT	IL-1B inflam inh
CSc1nc2cc(S(=O)(=O)N3CCCCC3)ccc2s1	-17.3%	-12.0%	u	23.1µM*	-17.3
Cc1ccc(CNCc2ccccc2Cl)cc1	3.5%	13.8%	-3.0%	u	-6.1
COc1ccccc1-c1c(C)nn2c(N3CCC(C)CC3)cc(C)nc12	12.4%	-1.8%	0.3%	u	-50.9*
O=S(=O)(c1ccc(F)cc1)N1CCC(n2c(C(F)(F)F)nc3cccnc32)CC1	x	x	11.6µM*	-102.8%	x
Cc1nn(C)cc1S(=O)(=O)NCc1ccccc1Cl	21.6%	14.9%	20.1%	13.7%	0.5
COc1cc2[nH]c(C(=O)Nc3ccc4c(c3)OCCO4)cc2c(OC)c1OC	-26.1%	-29.5%	16.4µM*	u	-91.0*
CSc1nn(Cc2ccc(F)cc2)c(N)c1S(=O)(=O)c1ccc(Cl)cc1	x	x	u	16.4µM*	x
C/C(=N\Nc1ncc(Cl)cc1Cl)c1ccc(C#N)cc1	-7.9%	-10.6%	-6.3%	7.2%	-29.9
CN(C)c1cc(NC(=O)CNC(C)(C)CC(C)(C)C)c2ccccc2n1	u	u	u	16.4µM*	-12.7
COC(=O)c1ccccc1NC(=O)c1c(C)oc2ncn(C)c(=O)c12	x	x	0.7%	-18.0%	x
Cc1nc(NC(=S)NC(=O)c2ccccc2)sc1C	5.2%	-1.7%	4.6%	u	42.8
CC(C)(C)C(=O)OCC1OC(n2cnc(C(N)=O)n2)C(O)C1O (stereo unspecified)	6.9%	2.7%	16.4µM*	u	7.4
COc1ccccc1N1CCN(C(=O)c2ccc(Cn3c(=S)[nH]c4cc5c(cc4c3=O)OCO5)cc2)CC1	15.8%	12.5%	u	u	19.0
COc1ccc(C(=O)NC(=S)Nc2ccc(CN3CCOCC3)cc2)cc1OC	-1.7%	3.1%	u	20.6µM*	u
Cc1ccc(CSCc2ccc(C(=O)NC3CCCC3)o2)cc1	5.9%	2.2%	5.3%	-2.3%	11.6
Clc1cccc(CN2CCC3CC2c2cc(N4CCCCC4)ccc23)c1 (stereo unspecified)	-0.7%	0.3%	-20.4%	u	22.5
O=C(CN1C(=O)NC2(CCCc3ccccc32)C1=O)N1CCCCC1 (stereo unspecified)	6.1%	1.0%	4.0%	0.0%	13.3
O=c1oc2ccccc2c(NC2CCCCC2)c1NS(=O)(=O)c1ccc(Br)cc1	-15.5%	-9.7%	u	u	-70.6*
CCC(=O)Nc1ccc2nc(SCc3ccccc3)sc2c1	x	x	u	13µM*	x
COc1cccc2sc(Nc3nc(-c4cc5ccccc5oc4=O)cs3)nc12	2.06µM*	5.17µM*	4.61µM*	4.61µM*	59.3
O=C(CC(C(=O)O)c1cccc(Cl)c1Cl)c1ccccc1 (stereo unspecified)	12.1%	0.8%	-5.6%	-11.4%	18.3
COc1cc2oc(-c3ccc(O)cc3)cc(=O)c2c(O)c1OC	-5.2%	-1.3%	-88.0%	18.4µM*	-16.7
O=C(N/N=C/c1ccsc1)c1c[nH]c2ccccc12	2.6%	-2.6%	-14.6%	-18.6%	u
CCn1c(=O)cc(OCC(=O)N2CCN(c3cccc(C)c3C)CC2)c2ccccc21	x	x	9.2µM*	7.31µM*	x

Compound activity deposited in PubChem by National Center for Advancing Translational Sciences (NCATS).
